Experimental findings from PubChem BioAssay (NCI) are described below.

Molecules are shown by their SMILES. About 79,000 compounds went through this panel and 15% of them were active in at least one assay; those are over-represented in the sample as a whole. Values without a mark were called inactive. Activity calls are given as the source filed them. Cut-off read from the data, not from the text of the source: active = growth inhibition above about 70%; inactive = the rest.

Assay [1] in a line: NCI Yeast Anticancer Drug Screen. Data for the rad50 strain (AID 155).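 Note: 0% = growth of vehicle-only cultures of the same strain.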 To be noted: S. cerevisiae rad50 strain growth inhibition, hits give high values. The essentials:
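Compounds were tested on a yeast strain with an engineered DNA damage repair alteration; the reported value is growth inhibition normalised to vehicle treatment.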

Assay [2] is described as follows: NCI Yeast Anticancer Drug Screen. Data for the mec2-1 strain (AID 157). To be noted: S. cerevisiae mec2-1 strain, hits give high values. The method in brief:
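Readout is yeast growth inhibition, normalised to vehicle-treated controls, in the mec2-1 strain exposed to compound.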

Assay [3] is described as follows: NCI Yeast Anticancer Drug Screen. Data for the sgs1 mgt1 strain (AID 161).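 Note: 0% = growth of cultures given vehicle only.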 As to conditions: S. cerevisiae sgs1 mgt1 strain, hits give high values. The essentials: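 Yeast cells carrying a defined DNA-repair defect were exposed to test compounds. Growth inhibition was measured relative to vehicle-treated controls.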
Assay [4] can be described thus: NCI Yeast Anticancer Drug Screen. Data for the cln2 rad14 strain (AID 165).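 Note: 0% = growth equal to vehicle treated cultures.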 To be noted: S. cerevisiae cln2 rad14 strain, hits give high values. The essentials: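 Relative to vehicle controls, growth inhibition of compound-treated cln2 rad14 yeast was recorded.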
A short description of assay [5]: NCI Yeast Anticancer Drug Screen. Data for the mlh1 rad18 strain (AID 175). To be noted: S. cerevisiae mlh1 rad18 strain growth inhibition, hits give high values. The essentials: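 Test agents were incubated with a yeast strain of defined genotype (DNA damage repair defect). Inhibition of growth was derived by comparison with vehicle-exposed cultures.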
Assay [6] in a line: NCI Yeast Anticancer Drug Screen. Data for the bub3 strain (AID 167). To be noted: S. cerevisiae bub3 mutant strain, hits give high values. The method in brief:
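Growth of a checkpoint-deficient yeast mutant is measured after compound exposure. Values represent inhibition relative to vehicle.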

The mark [7] stands for this setting: at 5.0 µM (retest, dose inferred, filed as 0.5).
Setting [8] is: at 50.0 µM (retest, dose inferred, filed as 5.0).

As for `Cc1cccc2c1Oc1ccccc1C2N1C(=O)/C(=C/c2ccccc2Cl)SC1=S` (stereo unspecified), the growth inhibition in assay [1] (setting [7]) is 99% (active); in assay [1] (setting [8]), 74% (active); in assay [1] (at 50.0 µM), 60.1%; in assay [2] (setting [7]), 99% (active); in assay [2] (setting [8]) it was 48%; in assay [2] (at 50.0 µM), 29.1%. The growth inhibition in assay [3] (setting [7]) is 100% (active); in assay [3] (setting [8]), 29%; in assay [3] (at 50.0 µM), 38.4%; in assay [4] (setting [7]), 96% (active); in assay [4] (setting [8]) it was 1%; in assay [4] (at 50.0 µM) it was 16.4%. For the same compound, the results for the growth inhibition in assay [5] (setting [7]), in assay [5] (setting [8]) and in assay [5] (at 50.0 µM) were 99% (active), 72% (active) and 64.2%, respectively.
Turning to `CSc1nc2c(c(=O)[nH]1)C1C=C(C)CCC1C(C)(C)C2` (stereo unspecified), the growth inhibition in assay [1] (setting [7]) was -5%; in assay [1] (setting [8]), 97% (active); in assay [1] (at 50.0 µM), 52.1%; in assay [2] (setting [7]), -5%; in assay [2] (setting [8]), 97% (active); in assay [2] (at 50.0 µM) it was 56.1%. Moreover, the growth inhibition was 0% in assay [3] (setting [7]); 97% (active) in assay [3] (setting [8]); 56% in assay [3] (at 50.0 µM); -3% in assay [4] (setting [7]); 96% (active) in assay [4] (setting [8]); 69.2% in assay [4] (at 50.0 µM). Further, the growth inhibition was 10% in assay [6] (setting [7]); 97% (active) in assay [6] (setting [8]); 53.8% in assay [6] (at 50.0 µM); -10% in assay [5] (setting [7]); 97% (active) in assay [5] (setting [8]); 51.6% in assay [5] (at 50.0 µM).
Take `COC(=O)C(=[N+]=[N-])C(=O)c1ccc(Cl)cc1`: the growth inhibition was 2% in assay [1] (setting [7]); 30% in assay [1] (setting [8]); 81% (active) in assay [1] (at 50.0 µM); 2% in assay [2] (setting [7]); 13% in assay [2] (setting [8]); 96.2% (active) in assay [2] (at 50.0 µM). Moreover, the growth inhibition in assay [3] (setting [7]) was 2%; in assay [3] (setting [8]), 40%; in assay [3] (at 50.0 µM), 50.7%; in assay [4] (setting [7]), 0%; in assay [4] (setting [8]), 19%; in assay [4] (at 50.0 µM) it was 44.4%. Moreover, the growth inhibition was -3% in assay [5] (setting [7]), 18% in assay [5] (setting [8]) and 40.5% in assay [5] (at 50.0 µM).
For the compound `O=[N+]([O-])c1ccc(/C(=C\c2ccccc2)Cn2ccnc2)cc1`, the growth inhibition in assay [1] (setting [7]) was 88% (active); in assay [1] (setting [8]), 94% (active); in assay [1] (at 50.0 µM), 71.5% (active); in assay [2] (setting [7]), 59%; in assay [2] (setting [8]) it was 85% (active); in assay [2] (at 50.0 µM) it was 77% (active). In addition, the growth inhibition in assay [3] (setting [7]) is 84% (active); in assay [3] (setting [8]), 92% (active); in assay [3] (at 50.0 µM), 71.3% (active); in assay [4] (setting [7]) it was 89% (active); in assay [4] (setting [8]) it was 91% (active); in assay [4] (at 50.0 µM), 64.8%. Moreover, the growth inhibition was 78% (active) in assay [6] (setting [7]); 94% (active) in assay [6] (setting [8]); 81.8% (active) in assay [6] (at 50.0 µM); 80% (active) in assay [5] (setting [7]); 92% (active) in assay [5] (setting [8]); 75.5% (active) in assay [5] (at 50.0 µM).
`CCCCc1cc2c(cc1O)CCC1C2CC[C@@]2(C)C1CC[C@@H]2O` (stereo partly specified): the growth inhibition in assay [1] (setting [7]) was 5%; in assay [1] (setting [8]) it was 96% (active); in assay [1] (at 50.0 µM), 67.5%; in assay [2] (setting [7]), -6%; in assay [2] (setting [8]), 95% (active); in assay [2] (at 50.0 µM) it was 78.5% (active). Moreover, the growth inhibition was -5% in assay [3] (setting [7]); 95% (active) in assay [3] (setting [8]); 80.6% (active) in assay [3] (at 50.0 µM); 2% in assay [4] (setting [7]); 97% (active) in assay [4] (setting [8]); 86.8% (active) in assay [4] (at 50.0 µM). Also, the growth inhibition in assay [6] (setting [7]) is -27%; in assay [6] (setting [8]), 96% (active); in assay [6] (at 50.0 µM), 81.7% (active); in assay [5] (setting [7]) it was -2%; in assay [5] (setting [8]) it was 96% (active); in assay [5] (at 50.0 µM) it was 84.6% (active).
Turning to `CCOC(=O)C1=C(c2ccccc2)SC(c2ccccc2)N(C(C)C)C1=O` (stereo unspecified), the growth inhibition is 8% in assay [1] (setting [7]); 67% in assay [1] (setting [8]); 90.3% (active) in assay [1] (at 50.0 µM); 13% in assay [2] (setting [7]); 51% in assay [2] (setting [8]); 88% (active) in assay [2] (at 50.0 µM). The growth inhibition in assay [3] (setting [7]) is 15%; in assay [3] (setting [8]), 81% (active); in assay [3] (at 50.0 µM), 94.5% (active); in assay [4] (setting [7]), 12%; in assay [4] (setting [8]) it was 63%; in assay [4] (at 50.0 µM) it was 83.6% (active). In addition, the growth inhibition in assay [6] (setting [7]) is 4%; in assay [6] (setting [8]), 68%; in assay [6] (at 50.0 µM), 87.7% (active); in assay [5] (setting [7]), 9%; in assay [5] (setting [8]), 76% (active); in assay [5] (at 50.0 µM) it was 88.1% (active).
`Cc1cn(C2CC(Br)C(COC(c3ccccc3)(c3ccccc3)c3ccccc3)O2)c(=O)[nH]c1=O` (stereo unspecified): the growth inhibition in assay [1] (setting [7]) is 10%; in assay [1] (setting [8]), 97% (active); in assay [1] (at 50.0 µM), 97.6% (active); in assay [2] (setting [7]), 6%; in assay [2] (setting [8]), 99% (active); in assay [2] (at 50.0 µM), 98.3% (active). For the same compound, the growth inhibition in assay [3] (setting [7]) is 8%; in assay [3] (setting [8]), 33%; in assay [3] (at 50.0 µM), 98.2% (active); in assay [4] (setting [7]), 2%; in assay [4] (setting [8]) it was 97% (active); in assay [4] (at 50.0 µM), 96.8% (active). Also, the growth inhibition is 6% in assay [6] (setting [7]); 99% (active) in assay [6] (setting [8]); 96.2% (active) in assay [6] (at 50.0 µM); 8% in assay [5] (setting [7]); 98% (active) in assay [5] (setting [8]); 97.9% (active) in assay [5] (at 50.0 µM).
As for `CCCCCCCCCCSCCO`, the growth inhibition in assay [1] (setting [7]) is 30%; in assay [1] (setting [8]) it was 88% (active); in assay [1] (at 50.0 µM) it was 92.7% (active); in assay [2] (setting [7]), 51%; in assay [2] (setting [8]), 92% (active); in assay [2] (at 50.0 µM), 94% (active). Also, the growth inhibition was 99% (active) in assay [3] (setting [7]); 93% (active) in assay [3] (setting [8]); 93.5% (active) in assay [3] (at 50.0 µM); 78% (active) in assay [4] (setting [7]); 99% (active) in assay [4] (setting [8]); 92.3% (active) in assay [4] (at 50.0 µM). The growth inhibition in assay [6] (setting [7]) is 100% (active); in assay [6] (setting [8]) it was 97% (active); in assay [6] (at 50.0 µM), 92.5% (active); in assay [5] (setting [7]), 42%; in assay [5] (setting [8]), 97% (active); in assay [5] (at 50.0 µM), 92.7% (active).
As to `CCN(CC)CCC(=O)/C=C/c1ccc(Cl)c(Cl)c1`, the growth inhibition is 10% in assay [1] (setting [7]); 97% (active) in assay [1] (setting [8]); 90% (active) in assay [1] (at 50.0 µM); 0% in assay [2] (setting [7]); 99% (active) in assay [2] (setting [8]); 93.1% (active) in assay [2] (at 50.0 µM). Besides, the growth inhibition was 16% in assay [3] (setting [7]); 56% in assay [3] (setting [8]); 92% (active) in assay [3] (at 50.0 µM); 14% in assay [4] (setting [7]); 97% (active) in assay [4] (setting [8]); 90.4% (active) in assay [4] (at 50.0 µM). Besides, the growth inhibition in assay [6] (setting [7]) is 10%; in assay [6] (setting [8]), 98% (active); in assay [6] (at 50.0 µM) it was 91.4% (active); in assay [5] (setting [7]), 37%; in assay [5] (setting [8]) it was 98% (active); in assay [5] (at 50.0 µM) it was 89.3% (active).
